According to PubChem BioAssay (NCI):
The panel holds about 79,000 compounds, 15% with a hit somewhere; the sample as a whole holds those more often. Unmarked numbers belong to inactive results. The source made the active and inactive calls. Cut-off read from the data, not from the text of the source: active = growth inhibition above about 70%; inactive = the rest.

Assay: NCI Yeast Anticancer Drug Screen. Data for the rad50 strain (AID 155);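 note: 0% = growth of vehicle-only cultures of the same strain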
Conditions: S. cerevisiae rad50 strain growth inhibition, active compounds read high
Method: Growth inhibition of yeast strains with defined genetic alterations is measured as a screen for potential anti-cancer activity. Selected strains with alterations in DNA damage repair or cell cycle control were exposed to compounds and growth inhibition was measured relative to vehicle treated controls. The strain used in this assay is rad50

[1] = at 5.0 µM (retest, dose inferred, filed as 0.5)
[2] = at 50.0 µM (retest, dose inferred, filed as 5.0)

Row | SMILES | growth inhibition (at 1.2 µM) | growth inhibition (at 3.7 µM) | growth inhibition [1] | growth inhibition (at 11.0 µM) | growth inhibition (at 33.0 µM) | growth inhibition [2] | growth inhibition (at 50.0 µM) | growth inhibition (at 100.0 µM)
1 | CCC1(O)C(=O)OCc2c1cc1n(c2=O)Cc2c-1nc1ccccc1c2OC (stereo not given) | 85% (active) | 93% (active) | 94% (active) | 94% (active) | 94% (active) | 90% (active) | 71.2% (active) | 93% (active)
2 | CC1(Cl)CC(C)(/C=C/Cl)C(Cl)CC1Cl (stereo not given) | -1% | -8% | 12% | -3% | 28% | -8% | 58.6% | 48%
3 | CC(=O)OCC12CCC(C)=CC1OC1C3(O)N=C(C)OC3C2(C)C12CO2 (stereo not given) | – | – | 35% | – | – | 78% (active) | 32.2% | –
4 | CC(Cc1ccccc1)N(C)Cc1ccc(-c2ccccc2)o1 (stereo not given) | – | – | 27% | – | – | 91% (active) | 31.2% | –
5 | CC(O)C(=O)O.CC(O)C(=O)O.[Ni] (stereo not given) | – | – | -1% | – | – | 7% | 4.2% | –
6 | Cc1cn(CC2C=CC(CS[As](C)C)O2)c(=O)[nH]c1=O (stereo not given) | – | – | 7% | – | – | 75% (active) | 69.7% | –
7 | [Ni+2].[O-][Cl+3]([O-])([O-])O.c1ccc([PH+](CC[PH+](c2ccccc2)c2ccccc2)c2ccccc2)cc1.c1ccc([PH+](CC[PH+](c2ccccc2)c2ccccc2)c2ccccc2)cc1 | – | – | 4% | – | – | 13% | 48.6% | –
8 | CCN(CCCl)c1ccc(/C=C/C2=[N+](C)c3ccccc3C2(C)C)c(C)c1 | – | – | -5% | – | – | 98% (active) | 62% | –
9 | CCC(C)c1cc([N+](=O)[O-])cc([N+](=O)[O-])c1O (stereo not given) | – | – | -137% | – | – | 39% | 79% (active) | –
10 | CCOc1cc(/C=C/[N+](=O)[O-])ccc1O | – | – | -112% | – | – | 93% (active) | 77.2% (active) | –
